From the supplement of paper PMC6555819

Tested on: VDR:RXRa (NR concentration 270 nM, RXRa partner concentration 90 nM)
Assay: PBM binding z-score (relative to random genomic background probes); higher = stronger binding; sequences stand for … in GC…GCGATTGACAGCGTAGAATGAAGG
Experimental: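 Protein-binding microarray (Agilent 4x180K custom design, double-stranded 60-nt probes: 5' GC cap, 34-nt variable region, 24-nt constant primer region; full probe sequence given). Purified or IVT nuclear receptor:RXRα heterodimers (3:1 NR:RXRα, mostly 270:90 nM) or homodimers were incubated for 1 h in PBS with 2% milk and no ligand, then detected with Alexa488 antibodies. Fluorescence from o1-orientation probes (~5 replicates averaged) was converted to z-scores against 500 random hg19 background probes. Variable regions are seed direct-repeat (DR0–DR5) sites, all their single-nucleotide variants and half-site ablations.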

Row | Sequence | PBM binding z-score
1 | CGCCCAAGGTCAAAGGTCAGTGAAGAGATGACGG | 6.61
2 | TAGCCTAGGTCATTCGGCCAGTATAGTACGCATC | 2.24
3 | ATACCAAGGTGATCGTGAGGTCTTTGATACTAAC | 0.526
4 | TCTGTTAGTTGATTAGGGCAACCGAAACAGCGGA | 0.452
5 | CTCGAAAGGTCGGTTGAGGTGTGTATACGGATAA | 1.03
6 | TCAAATAGGTAAACAGGTGAAAGTCCGTAAGTTA | 1.18
7 | GCTGCTAGGTCAACTGATGGACAGCTAAAGCTCG | 1.27
8 | TATACAGGGTCAAAGACCAGAGTACGAATGTCGA | 4.43
9 | TCTCGGAGGACACGAAGGTCAGAGCGTTCCAGAG | 2.42
10 | GCTGCTAGGTCAGGTTGGCCAGCTAACGGGTACG | 0.052
11 | TCTATTAGTTGAAGGGCGACCGACGAGTCCGTTT | 0.925
12 | CAAACTAGGTCAAGAGGTCAAAGACCGCTTCCCG | 5.93
13 | CGTCCAAGGTCATAGGAGGTTAGTGAAGACAGAT | 5
14 | ACAGACAGGTGATGGAGGTAACTCAGGCTATCAT | 0.681
15 | TCTAGTTGGTCAAAGGTAACACACTCGAAATGCG | 1.7
16 | GCTAGTTGGTCTGTAAAAGGTCACACACCGGTCG | 3.94
17 | CCTCGGAAGACAGAAGGTCAGAGCTGTCCGCTTT | 1.01
18 | TAGCCTAGTTCAGATCGGGCCAGTATACGCTATA | -0.0916
19 | GCAGACAGGTGAAACGCAGGTAACTGAGGGTGGC | -0.361
20 | CAAACTAGGTCACAGGTCAAAGTCGAGCCAACCA | 4.33

Row | Sequence | PBM binding z-score
21 | TTACCAAGGTGAGCTGAGGTCGTTGGTCCAACTC | 3.79
22 | TCGCCTAGGTCATGCGGGCCAGTATAGTGTCGGC | 3.04
23 | ACAGACAGGTGTTGAAGGTAACTCAGGCTATCAT | -0.203
24 | CCTTACGGGTCACTGACAGGTTATATCATTTGGA | 3.81
25 | TAGGCTAGGTCAGATCGGGCCAGTATACGCTATA | 0.927
26 | CACACTAGGTCACCGGAAGGTCAAAGTCCGCATG | 5.97
27 | TGAATGAGGTTAATGATCAGGGAACGTGGCGTCG | 0.633
28 | CGTCGAAGGTCAAGGTCAGTGAAAGAGACTCGAA | 4.25
29 | CCAGACAGGTGAGGAGGTAACTCAGCCTCGATTA | 0.00298
30 | CTCGATAGGTCGTGCTCAGGTGAGTATACCAAAC | 0.637
31 | CCTAGCAGGCCAATCTGGGTCAGTCAAGGCTTGA | -0.258
32 | CAAACTAGGTCAAGAAGTCAAAGTCCGCTTCCCG | 1.93
33 | TCTTGTAGATCCAAGGTTAAGAAAGCCGAAGCCT | 0.448
34 | TCTAGTAGGTTAGTCGGGGCATTCAGCCAACATA | 2.68
35 | TCGAGTAGGTTAGTCGGGTCATTCAGCCAACATA | 4.88
36 | ATCTCTAGGTAAAGATAGTTTAGTGAATGCAAAT | 0.322
37 | AGAACGAGGTTATTAAGATCAGGGAATTGCGGTC | 2.38
38 | ATCGAAAGGTCGTAGGTGAGTATACCCACCCGAA | 3.47
39 | CAAACTAGGTCACCGGACGGTCAAAGTCCGCATG | 3.59
40 | AGAATGAGATTATTAAGATCAGGGAATTGCGGTC | -0.494
